# Screens from PubChem BioAssay.
# PNC inhibitor = inhibitors of perinucleolar compartment assembly; PC3M PTB-GFP, PNC prevalence imaging, 16 h; stronger effect = lower value; activity change (PNC), negative = inhibition, % at 10 µM; 140,000 compounds, 3.1% hits; AID 2417;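 active = readout at or below -70, meaning at least 70% loss of cells showing the perinucleolar compartment, a nuclear body marking cancer cells; inconclusive = readout between -30 and a set limit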;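 note: plate controls were DMSO wells for no effect and camptothecin positive control wells for full effect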
#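 Read-out is percentage of cells bearing a perinucleolar compartment, from automated 20x imaging of fixed, Hoechst-stained PC3M PTB-GFP cells. Cells were seeded 4 h, then exposed 16 h to compound (23 nl of library stock) in duplicate plates.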
# ALDH1A1 inh = blocks purified human ALDH1A1 activity; Purified ALDH1A1, NADH fluorescence, propionaldehyde substrate; Potency, µM (highest dose often 75.3 µM), inactives show top-dose activity, negative = inhibition, usual class: inhibitors; 220,000 compounds, 7.3% hits;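 note: potency is the fitted concentration of half-maximal effect; plate controls were no enzyme wells and a reference inhibitor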
# Target sequence (P00352 whole entry, looked up): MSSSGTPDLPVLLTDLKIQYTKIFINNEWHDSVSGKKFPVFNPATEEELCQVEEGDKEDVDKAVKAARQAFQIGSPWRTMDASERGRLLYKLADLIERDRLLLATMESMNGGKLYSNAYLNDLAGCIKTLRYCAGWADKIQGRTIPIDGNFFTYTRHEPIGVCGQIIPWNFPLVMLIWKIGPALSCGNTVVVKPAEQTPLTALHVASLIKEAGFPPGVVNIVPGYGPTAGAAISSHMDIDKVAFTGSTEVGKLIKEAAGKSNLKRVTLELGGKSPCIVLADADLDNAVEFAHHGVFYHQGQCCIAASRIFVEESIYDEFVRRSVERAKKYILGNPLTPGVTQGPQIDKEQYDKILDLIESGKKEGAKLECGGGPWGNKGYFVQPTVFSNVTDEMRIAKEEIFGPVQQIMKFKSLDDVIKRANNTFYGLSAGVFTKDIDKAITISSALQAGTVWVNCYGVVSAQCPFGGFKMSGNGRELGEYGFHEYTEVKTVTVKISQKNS
# HPGD inh = blocks human HPGD enzyme activity; 150,000 compounds, 4.3% hits; Potency, µM, for inactives: top-dose activity change, negative = inhibition, hits mostly inhibitors; purified HPGD, NADH fluorescence kinetic, PGE2 substrate; note: potency is the fitted concentration of half-maximal effect
#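 NADH formation kinetics: reaction with 30 uM PGE2 and 1 mM NAD+ (final), 20 nM enzyme, Tris-HCl pH 8 with Tween 20, after 15 min compound preincubation at room temperature. Fluorescence change, last versus first of five reads.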
# Numbers without * were called inactive; ? = inconclusive; / = no result given; [ ] = remark or other dose. In the library only some 11% were active in any assay of this set; here they are far more common. Unless noted, calls come from the whole dose curve; as a rule, active = well fitted inhibition curve with a large enough effect (not every such curve was filed as active); inconclusive = small, poorly fitted or top-dose-only effect, or another doubt; inactive = no such curve, though single readings can be large or run the other way. Unless noted, % is set by controls: 0 for no effect and ±100 for the full control effect.
SMILES,PNC inhibitor,ALDH1A1 inh,HPGD inh
COc1cc(S(=O)(=O)N2CCN(C)CC2)c(OC)cc1Br,17,1%,-7%
CCCNS(=O)(=O)c1ccc(N2CCCC2=O)c([N+](=O)[O-])c1,39,-6%,-8%
CC(=C\C(=O)O)/C(=C/c1ccc(C)o1)C(=O)O,-2,22µM*,-19%
COC(=O)[C@@]1(Cc2ccc(F)cc2)[C@H]2c3cc(C(=O)N4CCCC4)n(Cc4ccc(C)c(F)c4F)c3C[C@H]2CN1C(=O)c1ccccc1,/,4%,-15%
CCOC(=O)C1=C(CSc2nc(C)ccc2C#N)OC(N)=C(C#N)C1c1cccc(OC)c1OC (stereo unspecified),?,28µM*,-8%
Cc1nnc2sc(-c3ccccn3)nn12,-22,8%,-2%
CCCc1ccc(OCC(=O)NNC(=O)c2cccnc2)cc1,/,9%,/
CCN(CC)C(=O)Cn1c(=O)n(CCCCCC(=O)Nc2ccccc2)c(=O)c2sccc21,-113*,0%,-5%
O=C(COc1ccc(S(=O)(=O)NC2CCCCC2)cc1)NC1CCCCC1,21,-11%,2%
Nc1nc(N2CCN(C(=O)c3ccco3)CC2)nc2ccccc12,62,?,?
CCC(Sc1nnc(C)s1)C(=O)Nc1nccs1 (stereo unspecified),12,?,-18%
Cc1cc(S(=O)(=O)Nc2ccccc2C(=O)O)ccc1F,/,?,-21%
O=C(Nc1ccc(S(=O)(=O)NCC2CCCO2)cc1)c1cnccn1 (stereo unspecified),/,2%,/
CCOC(=O)c1[nH]c(C)c(/C(O)=C2\C(=O)C(=O)N(CCCN(C)C)C2c2cccnc2)c1C (stereo unspecified),-3,3%,-5%
O=C(Nc1ccccc1)c1ccc(S(=O)(=O)N2CCCCC2)cc1,8,-2%,-13%
CC(C)(C)c1nnc(NC(=S)Nc2ccccc2)s1,/,25µM*,/
C#CCOCCOCCOCCNc1nc(N2CCN(C(=O)[C@H](CCCCN)n3cc([C@@H](N)CO)nn3)CC2)nc(N2CCN(C(=O)[C@H](Cc3cc4ccccc4[nH]3)n3cc([C@@H](N)CC(C)C)nn3)CC2)n1,/,-7%,/
Cc1ccc(CS(=O)(=O)Cc2ccc(C(=O)NCC3CCCO3)o2)cc1 (stereo unspecified),63,-5%,-13%
O=S(=O)(C(=CNc1ccccc1)S(=O)(=O)c1ccccc1)c1ccccc1,71,7%,-19%
CC(C)N1CC=C2C(C#N)=C(N)C(C#N)(C#N)C(c3ccccc3)C2C1 (stereo unspecified),-107*,?,?
OC1C(O)C(O)C(O)C(O)C1O (stereo unspecified),/,12%,-3%
COc1ccc(O)c(C(=O)c2cnc3c(c2)c(=O)[nH]c(=O)n3C)c1,29,-5%,28µM*
CCN1C(=O)CC(N2CCOCC2)C1=O (stereo unspecified),6,3%,3%
Cc1ccc2c(C(=O)CNc3nncs3)c(C)[nH]c2c1,/,0%,/
Cc1cccc(C(=O)N/N=C2/SCC(=O)N2Cc2ccccc2)c1,/,4%,/
SMILES,PNC inhibitor,ALDH1A1 inh,HPGD inh
Cc1ccccc1C(=O)Nc1ccccn1,7,9%,-9%
CN(C(=O)COC(=O)COc1ccccc1F)C1CCS(=O)(=O)C1 (stereo unspecified),?,1%,-6%
C#CCn1c(=NC(=O)c2sc3ccccc3c2Cl)sc2cc(S(N)(=O)=O)ccc21,13,?,?
COC(=O)[C@@]1(Cc2ccccc2)[C@H]2c3cc(C(=O)N(C)C)n(CCF)c3C[C@H]2CN1C(=O)c1ccccc1,/,0%,-3%
Cc1ccc(N=Cc2cc(C)n(C3CCCC3)c2C)cc1,53,8.9µM*,-19%
COc1ccccc1NC(=O)Nc1nc(C(C)(C)C)cs1,/,0%,/
COc1ccc(CCNC(=O)CSc2nnc(-c3cccc(C)c3)o2)cc1OC,-18,18µM*,-26%
C=CCN1c2ccccc2[C@]23C[C@@H](C(=O)OC)N(S(=O)(=O)c4ccc(C(F)(F)F)cc4)C2=NC(C(=O)OC)=C(C(=O)OC)[C@H]13,/,-5%[13.5 µM],-4%
O=C(C(=O)N1CCOCC1)c1c[nH]c2ccccc12,/,31%,/
O=C(CN(c1ccccc1)S(=O)(=O)c1ccc(F)cc1)NC1CCS(=O)(=O)C1 (stereo unspecified),/,14%,/
CCN(CC)S(=O)(=O)c1ccc(N=N/C(C(C)=O)=C(/C)O)cc1,41,-12%,-11%
CCOC(=O)c1cccc(NC(=O)c2cccs2)c1,-23,13%,-16%
O=C(c1sc2cc([N+](=O)[O-])ccc2c1Cl)N1CCOCC1,13,-2%,16µM*
O=C(COc1ccccc1)Nc1ccccc1NS(=O)(=O)c1cccs1,-100*,-2%,-9%
C=CC(=O)NC(C)C,/,2%,-1%
O=C(NCc1ccco1)C1CCC(CNS(=O)(=O)c2cccc3cccnc23)CC1 (stereo unspecified),-24,13µM*,20µM*
Cc1cc(C)c(S(=O)(=O)NCC2CCC(C(=O)NCCCN3CCOCC3)CC2)c(C)c1 (stereo unspecified),-10,5%,-1%
CCNC(=O)NC(=O)C(C)OC(=O)CNS(=O)(=O)c1c(Cl)cc(Br)cc1Cl (stereo unspecified),/,-3%,/
Cc1cc(=O)n2[nH]c(-c3ccco3)nc2n1,32,?,-17%
CCCCCn1c(N2CCN(c3cccc(Cl)c3)CC2)nc2c1c(=O)[nH]c(=O)n2C,23,-14%,-4%
O=C(OCc1nnc(-c2ccccc2)o1)c1ccc2ccccc2n1,2,5%,25µM*
O=[N+]([O-])c1ccc(-c2csc(Nc3ccccc3)[n+]2Cc2ccccc2)cc1,11,32µM*,-21%
Cc1sc(NC(=O)c2cc(-c3ccc(Cl)cc3)nc3ccccc23)c(C(N)=O)c1C,25,25µM*,13µM*
CCOc1ccc(NC(=S)NN(C)C(=S)Nc2ccc(OCC)cc2)cc1,3,28µM*,-14%
N#Cc1ccc(CN2CCC3(CC2)CCN(C(=O)c2csnn2)CC3)cc1,/,7%,-3%
SMILES,PNC inhibitor,ALDH1A1 inh,HPGD inh
CC(SCc1ccccc1)C(=O)NN=C1CCN(C)CC1 (stereo unspecified),-2,1.3µM*,-15%
COc1ccc(CC(=O)NC2=NCCS2)cc1,9,6%,-5%
Cc1oc(-c2ccc3c(c2)OCCO3)cc1C(=O)O,26,?,?
CCC(COC)NC(=O)CCc1nnc(Cc2cccc(C(F)(F)F)c2)o1 (stereo unspecified),/,2%,/
CNc1nc(NC)nc(-n2c(C(F)(F)F)nc3ccccc32)n1,36,9%,-7%
CCCC1(C(=O)O)NC(c2ccccc2O)C2C(=O)N(Cc3ccccc3)C(=O)C21 (stereo unspecified),-110*,2%,-9%
CCOC(=O)c1cnc(-n2nc(C)cc2C)nc1Nc1ccc(N(C)C)cc1,216,20µM*,-19%
CN(C(=O)CCc1nc2ccccc2s1)c1ccccc1,-112*,7%,?
COc1cc2c(cc1NC(=O)CSc1nnnn1-c1ccccc1)oc1ccccc12,-17,-9%,?
CC1=C(C(=O)OCc2ccc3c(c2)OCO3)C(c2cccc([N+](=O)[O-])c2)NC(=O)N1 (stereo unspecified),/,10%,/
COC(=O)C(/C=N/OCc1ccc([N+](=O)[O-])cc1)NC(=O)c1cccc(Cl)c1 (stereo unspecified),-98*,1.4µM*,-3%
C=CC(=O)CC,/,2µM*,-2%
COc1cc2c(cc1OC)CN(Cc1cc(OC)c(O)c(OC)c1)CC2,/,-12%,/
COc1cccc(OCCCOc2ccccc2C(C)C)c1,11,6%,1%
